For 38 compounds, growth results are on record in PubChem BioAssay (NCI).

Several values for one entry are separate records, joined by “and”; a condition that tells them apart may be missing. Identical values can stand only once. About 83,000 compounds went through this panel and 20% of them were active in at least one assay; those are over-represented in the sample as a whole.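 Plates (96-well) were seeded with cells, treated with compound at one concentration, and incubated for 48 hours before percent growth was determined.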 Activity calls are given as the source filed them. The calls were made as follows: active = growth percent below 10; inactive = the rest.

This assay deals with MCF7 breast. As to the kind of experiment: NCI-60 one-dose screen, 48 h (100 = growth as untreated, 0 = no growth, -100 = all killed). The settings on record: 10 µM unless noted.
For the compound `CN1CCN(Cc2ccc(NC(=O)c3cccc(C#Cc4c(N)ncc5ccc(F)cc45)c3)cc2C(F)(F)F)CC1`, the growth is -80.9% (active).
Consider `O=S(=O)(Nc1cc(Sc2cccc3cccnc23)c(O)c2ccccc12)c1ccc(F)cc1`, for which the growth is -53.4% (active).
Under `CCOC(=O)c1cc2c(n1Cc1cc(OC)cc(OC)c1Br)-c1nc(NC(C)=O)sc1CCC2` stands 57.6% (inactive).
Under `C#Cc1cc(C(=O)Nc2ccc(CN3CCN(C)CC3)c(C(F)(F)F)c2)ccc1C` stands 70.1% (inactive).
For `O=c1cc(N/N=C/c2ccc(F)cc2)c2cc(Cl)ccc2[nH]1`, the growth is 84.6% (inactive).
Under `COc1ccc(Nc2nn3c(SCC(=O)c4ccc(C)cc4)nnc3s2)cc1` stands 91.8% (inactive); under `Nc1ccccc1SC(CC(=O)c1ccccc1)c1ccc([N+](=O)[O-])cc1` (stereo not drawn), 33% (inactive) and 21.6% (inactive); under `O=C1/C(=C/c2ccc(-c3cccc(C(F)(F)F)c3)o2)SC(=S)N1CCc1ccc(O)cc1`, 84.9% (inactive).
Regarding `COc1cc2c(cc1OCCCOC1=C=C=C(c3ccc4c(c3)c3cc(-c5ccc(OCCCOc6cc7c(cc6OC)C(=O)N6CCC[C@H]6C=N7)cc5)ccc3n4S(=O)(=O)c3ccc(C)cc3)C=C1)N=C[C@@H]1CCCN1C2=O`, the growth was 23% (inactive).
Under `CN1CCN(Cc2ccc(NC(=O)c3nc4ccc5[nH]ncc5c4c4c3CCCC4)cc2C(F)(F)F)CC1` stands -68.5% (active); under `CCOC(=O)n1cc(-c2nonc2-c2cn(C)c3ccc(OC)cc23)c2cc(F)ccc21`, 77.6% (inactive); under `CCOc1ccccc1NC(=O)c1cc2ccccc2cc1O`, 70.3% (inactive).
Regarding `C=C(CN1CC=CCC1)[C@@H]1CC[C@]2(COC(C)=O)CC[C@]3(C)[C@H](CC[C@@H]4[C@@]5(C)CC[C@H](O)C(C)(C)[C@@H]5CC[C@]43C)[C@@H]12`, the growth was 90.4% (inactive).
Under `Cc1c(O)c(O)cc2c3c(oc12)CC(c1ccc2c(c1)OCO2)CC3=O` (stereo not drawn) stands 73.6% (inactive); under `O=c1c2c([nH]c3ccccc13)CCCC2`, 88.7% (inactive) and 17.7% (inactive); under `Clc1ccc(/C=N\N2CCCCCC2)cc1`, 98.8% (inactive) and 96.2% (inactive).
The result for `CCOC(=O)c1nc2c3ccccc3cnn2c1C(=O)c1ccc(OC)cc1` reads 80.8% (inactive); that for `COc1ccc(-c2nn3c(-c4cc(F)c(Cl)cc4Cl)nnc3s2)cc1`, 18.3% (inactive); that for `O=C1C(=C(O)c2ccccc2)C(=O)c2ccccc21`, 102% (inactive).
Under `O=C(Nc1ccccc1C(=O)N/N=C(\c1ccccc1)c1ccccn1)c1ccccc1` stands 9.02% (active); under `COc1cc(-c2[nH]ncc2Nc2ccc(Cl)cc2)cc(OC)c1OC`, 41.9% (inactive).
As for `O=C([C@H]1C[C@H]1c1ccc(S(F)(F)(F)(F)F)cc1)N1CCN(c2cc(Cl)ccc2C(F)(F)F)CC1`, the growth was 89.6% (inactive).
Under `Clc1ccc2c(NCCN3CCN(c4ccnc(N5CCCC5)n4)CC3)ccnc2c1` stands 12.3% (inactive); under `Cn1c(=O)c2c(nc(Nc3cc(=O)[nH]c(=O)[nH]3)n2Cc2ccccc2)n(C)c1=O`, 95.5% (inactive); under `Cc1ccc(S(=O)(=O)OC[C@@]2(C)CC[C@]3(C)CC[C@]4(C)C(=CC[C@@H]5[C@@]6(C)CCCNC(C)(C)[C@@H]6CC[C@]54C)[C@@H]3C2)cc1`, -61.6% (active).
The result for `Cc1nc(-n2[nH]c(=O)ccc2=O)sc1N=Nc1ccccc1` reads 94.2% (inactive); that for `CCCCC#Cc1c(/C=C(\CCCC)SCC)n(C)c(=O)[nH]c1=O`, 48.5% (inactive).
Under `O=C(CCN1CCOCC1)Nc1cccc(-n2cc(-c3ccncc3)c(-c3ccc(Cl)c(O)c3)n2)c1` stands 11.4% (inactive); under `CCOC(=O)c1cnn(CC(O)CC)c1NC(=O)NCc1ccccc1C(F)(F)F` (stereo not drawn), 93.7% (inactive).
Regarding `O=C(Nc1cc(C(F)(F)F)cc(C(F)(F)F)c1)c1cc(Cl)ccc1O`, the growth is 3.02% (active) and 1.11% (active).
The result for `O=C(N/N=C/c1ccc(O)cc1O)c1cccc(Nc2ccnc(C(F)(F)F)c2)c1` reads 21.2% (inactive).
The result for `O=S(=O)(Nc1ccc(F)cc1)c1ccc(-c2cnc(C3CC3)o2)cc1` reads 16.3% (inactive); that for `Nn1c(-c2ccc(Cl)cc2)nc2c(-c3ccc(Cl)cc3)nc3ccc(Cl)cc3c2c1=O`, 21.7% (inactive); that for `COc1ccc2c(c1)oc1c(C)c3c(c(C)c12)C(=O)N(Nc1ccccc1)C3=O`, 94.7% (inactive).
The result for `Cc1cnc(C(=O)NNc2nc3sc4c(c3c(=O)[nH]2)C(C)CCC4)cn1` (stereo not drawn) reads 13.9% (inactive); that for `COC(=O)c1nc(-c2ccc(C)cc2)oc1Sc1ccc(C)cc1`, 93.7% (inactive).
For `O=C1OCC2=C1C(c1cccc(C(F)(F)F)c1)c1cc3c(cc1N2CCO)OCCO3` (stereo not drawn), the growth is 23.1% (inactive).
Under `C=C(CNCCc1ccc(O)cc1)[C@@H]1CC[C@]2(CO)CC[C@]3(C)[C@H](CC[C@@H]4[C@@]5(C)CCC(NCCc6ccc(O)cc6)C(C)(C)[C@@H]5CC[C@]43C)[C@@H]12` (stereo partly drawn) stands -74.3% (active).
